A selection: hits, their analogues and other compounds. The true share with any hit is near 1.1%.
AmpC no deterg: inhibitors of E. coli AmpC beta-lactamase without detergent; AmpC nitrocefin hydrolysis, absorbance 480 nm, 0.0001% Triton; Potency, µM (series often up to 57.1 µM), usual class: inhibitors; 0.52% of 330,000 active; further: nearly all actives have a fitted effect of over 20% in size
Target sequence (P00811 whole entry, looked up): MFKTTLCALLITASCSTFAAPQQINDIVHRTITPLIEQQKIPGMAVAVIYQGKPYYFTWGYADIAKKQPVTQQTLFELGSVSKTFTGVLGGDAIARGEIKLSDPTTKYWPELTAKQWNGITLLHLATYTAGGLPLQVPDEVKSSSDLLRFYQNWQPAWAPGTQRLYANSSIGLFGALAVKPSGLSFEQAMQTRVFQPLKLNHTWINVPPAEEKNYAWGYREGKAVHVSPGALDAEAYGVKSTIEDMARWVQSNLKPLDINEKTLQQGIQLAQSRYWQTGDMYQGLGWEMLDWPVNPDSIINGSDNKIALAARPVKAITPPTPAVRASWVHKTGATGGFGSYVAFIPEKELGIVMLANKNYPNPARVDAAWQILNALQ
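AmpC (5.3 nM in the dispensed reagent) in 20 mM phosphate pH 7.0 with 0.01% (detergent screen) or 0.0001% Triton X-100 was preincubated with compounds for 15 min at room temperature. Nitrocefin was then added from an 800 uM solution, and hydrolysis was followed at 480 nm.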
VACV Venus inh: vaccinia inhibition (Venus reporter) | Vaccinia virus Venus reporter expression, fluorescence | Potency, µM (highest dose often 36.5 µM), hits mostly inhibitors | 0.46% of 330,000 active; calls by dose curve; tested in A549 cells; further: nearly all actives have a fitted effect of over 30% in size
AmpC detergent: AmpC beta-lactamase inhibition with detergent present; P00811; AmpC hydrolysis of nitrocefin, absorbance 480 nm, 0.01% Triton; Potency, µM (titrated, usually from 114 µM), actives largely listed as inhibitors; 0.041% of 370,000 active; further: nearly all actives have a fitted effect of over 25% in size
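AmpC (5.3 nM in the dispensed reagent) in 20 mM phosphate pH 7.0 with 0.01% (detergent screen) or 0.0001% Triton X-100 was preincubated with compounds for 15 min at room temperature. Nitrocefin was then added from an 800 uM solution, and hydrolysis was followed at 480 nm.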
VACV mCherry inh: inhibitors of vaccinia virus infection (mCherry reporter signal); Vaccinia virus mCherry reporter infection, fluorescence; Potency, µM (highest dose often 36.5 µM), actives largely listed as inhibitors; 0.63% of 310,000 active; calls by dose curve; tested in A549 cells; further: nearly all actives have a fitted effect of over 35% in size
Large screens that a line does not name were inactive. Unless noted, the call rests on the fitted dose curve; in most records, active means well fitted curve in the direction sought with a large enough effect; inconclusive means small, poorly fitted or top-dose-only effect, or another doubt; inactive means no such curve, though single readings can be large; an effect the other way counts as inactive or inconclusive.

COc1ccc(OC)c2sc(NC(=O)c3ccc(Br)s3)nc12	VACV Venus inh 11.2µM, AmpC detergent inconclusive, VACV mCherry inh inconclusive
CCC(=O)NCc1nc(-c2cccc(NC(=O)c3ccc(C)s3)c2)oc1C	none (no result: AmpC no deterg, AmpC detergent)
CCCc1nc2ccccc2c(=O)n1/N=C/c1ccccc1O	VACV Venus inh inconclusive, VACV mCherry inh 10µM
Cc1ccc(NC(=O)CN2C(=O)S/C(=C/c3ccc(O)c([N+](=O)[O-])c3)C2=O)cc1C	AmpC detergent 50µM
CCCC(=O)OCCNc1cc(SCc2ccco2)c2nonc2c1[N+](=O)[O-]	VACV Venus inh inconclusive, VACV mCherry inh 10µM
CSc1nc(C(=O)N2CCc3c(cnc(C)c3CNC(=O)c3ccc4c(c3)OCO4)C2)cs1	none (no result: AmpC no deterg, AmpC detergent)
CN(C)CCCN(C(=O)c1ccc(Br)s1)c1nc2cc3c(cc2s1)OCO3	VACV Venus inh 13µM, VACV mCherry inh 10µM
COc1ccc(CN2CCOc3ccc(CN4CCN(CCO)CC4)cc3C2)c2ccccc12	none (no result: AmpC no deterg, AmpC detergent)
CN1CCN(c2cc(=O)n(Cc3ccc(F)cc3)c(=O)[nH]2)CC1	AmpC no deterg 0.562µM
CCC1CN(CC(=O)NC(C)c2c(C)nn(C)c2C)Cc2cc(OC)ccc2O1 (stereo not drawn)	none (no result: AmpC no deterg, AmpC detergent)
CC(=O)OCCCNc1cc(SCc2ccco2)c2nonc2c1[N+](=O)[O-]	VACV Venus inh inconclusive, VACV mCherry inh 11µM
COC(=O)CS(=O)(=O)c1nnc([C@H](Cc2ccccc2)NC(=O)OC(C)(C)C)o1	AmpC no deterg inconclusive, AmpC detergent 35µM
CCOC(=O)c1c2c(n(Cc3ccccc3)c1C)C(=O)C(=O)c1ccccc1-2	VACV Venus inh 4.47µM, VACV mCherry inh inconclusive (no result: AmpC no deterg, AmpC detergent)
CCN(CC)CCN(C(=O)CCS(=O)(=O)c1ccccc1)c1nc2c(C)cc(C)cc2s1	VACV Venus inh inconclusive, VACV mCherry inh 14µM
CCCCCc1cc(=O)oc2c(C(CCN3CCCC(C)C3)c3ccc(N(C)C)cc3)c(OC)cc(OC)c12 (stereo not drawn)	VACV Venus inh inconclusive, VACV mCherry inh 11µM
O=C(CC1SC(=O)N(c2ccccc2)C1=O)Nc1ccc(Br)cc1 (stereo not drawn)	AmpC no deterg 8.9µM
N#CCC(=O)N/N=C\c1cccc(OC/C=C/c2ccccc2)c1	AmpC no deterg 13µM
O=C(COC(=O)c1c2c(nc3ccccc13)/C(=C/c1ccco1)CC2)NC1CCCC1	AmpC no deterg 17.8µM, VACV mCherry inh inconclusive
CC(=O)N1CCC[C@H]1C(=O)NCC1Cc2cc(-c3cnccn3)cc(Cl)c2O1 (stereo partly drawn)	none (no result: AmpC no deterg, AmpC detergent)
CCOc1ccccc1NC(=O)Cn1nnc(C(=O)NCc2ccco2)c1N	VACV Venus inh inconclusive, VACV mCherry inh inconclusive
CCCCn1c(C(C)NC(=O)COC)nc2ccccc21 (stereo not drawn)	none (no result: VACV Venus inh, VACV mCherry inh)
Cc1cc(-c2ccnc(-n3ncc(C(=O)N4CCCCC4c4cccnc4)c3C3CC3)n2)c(C)s1 (stereo not drawn)	none (no result: AmpC no deterg, AmpC detergent)
C=CCNC1=C(Cl)C(=O)c2ccccc2C1=O	VACV Venus inh 13µM, VACV mCherry inh inconclusive
O=C(C[n+]1cccc2cccc(O)c21)c1ccc(Cl)cc1	none (no result: AmpC no deterg, AmpC detergent)
COc1ccccc1C(=O)N[C@@H]1c2ccccc2C2(CCN(Cc3nccs3)CC2)[C@H]1OC	none (no result: AmpC no deterg, AmpC detergent)
Fc1ccccc1/C=N/n1cc(-c2ccccc2)[nH]c1=S	none
O=C(Nc1nc2ccccc2n1CCN1CCOCC1)c1cn(-c2ccccc2)nc1-c1ccccc1	VACV Venus inh inconclusive, AmpC detergent inconclusive, VACV mCherry inh 28µM
Cc1ccc(C[n+]2c(-c3ccc(C)cc3)cc(-c3ccc(C)cc3)cc2-c2ccc(C)cc2)cc1	VACV Venus inh 3.55µM, VACV mCherry inh inconclusive
CC1CCCCC1NC(=O)COC(=O)c1c2c(nc3ccccc13)/C(=C/c1ccco1)CC2 (stereo not drawn)	AmpC no deterg 15.8µM, AmpC detergent inconclusive
CC(C)Cn1c(N)c(C(=O)NCC2CCCO2)c2nc3ccccc3nc21 (stereo not drawn)	VACV Venus inh 10µM, VACV mCherry inh 10µM
CCN1CCN(c2nc3c(c(=O)n(C)c(=O)n3C)n2Cc2cccc3ccccc23)CC1	none
CC(C)CC(N)c1csc(Nc2cnccn2)n1 (stereo not drawn)	VACV Venus inh 10µM, VACV mCherry inh 11µM (no result: AmpC no deterg, AmpC detergent)
COCc1c(C(=O)N2CCC(N3CCCCC3)CC2)cnn1-c1ncc(C)c(-c2cccs2)n1	none (no result: AmpC no deterg, AmpC detergent)
S=c1nc[nH]c2n[nH]nc12	none (no result: AmpC no deterg, AmpC detergent)

Compound activity as filed in PubChem BioAssay.
